The text below walks through data of PubChem BioAssay AID720618 (Broad Institute, 2013).

Results filed as inconclusive are left out. Active and inactive are the calls of the source. How the calls were made is not given here.

A short description of this test: HeLa cell apoptosis via caspase 3/7 – caspase 3/7 luminescence, several timepoints, dry powder, mechanism study for HRAS target identification, late-stage follow-up (AID 720618). Particulars: max activity: measured here: caspase 3/7, second timepoint, at 35 µM, stronger effect = higher value.

For `Cc1onc(C(=O)N2CCN(C(c3ccc(Cl)cc3)c3ccc(OCCOCCOCCNC(=O)OC(C)(C)C)cc3)CC2)c1[N+](=O)[O-]` (configuration not stated), the max activity turned out to be 35.4% and the compound was called inactive.
